2 molecules from PubChem BioAssay AID1159580 (chemical genetic matrix, 2015) can be followed below.

The nature of the assay: chemical genetic growth profiling, strain panel (AID 1159580).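 Note: tested at 20 µM; growth read once vehicle control cultures reached saturation at 30 °C; 1 = growth at the plate median or of vehicle wells; lower values mean less growth of the strain.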 As to conditions: S. cerevisiae deletion strains, growth OD.
The mark [1] stands for this setting: locus YHR030C, strain SLT2, hits give low values.

About 2,000 (36%) of roughly 5,500 compounds were called active. Another 18% or so got no clear call; they are omitted. This is one part of the list. Unmarked numbers belong to inactive results. Cut-off read from the data, not from the text of the source: active = normalized growth mostly below about 0.91 (no sharp cut-off); inconclusive = no clear call, values can overlap the other calls; inactive = mostly above about 0.92.

For the molecule `CC[N+](C)(CC)CCOC(=O)C(O)(c1ccccc1)C1CCCCC1` (stereo not drawn), the normalized growth is 0.989 under setting [1]; 1 (locus YHR079C, strain IRE1, hits give low values); 0.982 (locus YJL095W, strain BCK1, hits give low values); 0.901 (locus YJR066W, strain TOR1, hits give low values); 1.03 (locus YLR113W, strain HOG1, hits give low values); 0.913 (locus YNL183C, strain NPR1, hits give low values). The normalized growth is 0.988 (locus YOR231W, strain MKK1, hits give low values) and 0.989 (locus YPL256C, strain CLN2, hits give low values).
On to `COc1ccc(C2=C(C(C)=O)C(C)=NC(=S)C2C#N)cc1` (stereo not drawn), for which the normalized growth reads like this: (locus YAL013W, strain DEP1, hits give low values) 1.01; (locus YBR229C, strain ROT2, hits give low values) 1.02; (locus YCL061C, strain MRC1, hits give low values) 1.01; (locus YDL101C, strain DUN1, hits give low values) 1.05; (locus YDR150W, strain NUM1, hits give low values) 0.933; (locus YEL061C, strain CIN8, hits give low values) 1.04. The normalized growth (locus YGR078C, strain PAC10, hits give low values) is 0.993; the normalized growth under setting [1] is 0.947; the normalized growth (locus YHR087W, strain rtc3, hits give low values) is 1.04; the normalized growth (locus YJL187C, strain SWE1, hits give low values) is 1; the normalized growth (locus YJR043C, strain POL32, hits give low values) is 1.04; the normalized growth (locus YJR075W, strain HOC1, hits give low values) was 1.01. The normalized growth runs as follows: (locus YKL190W, strain CNB1, hits give low values) 0.987; (locus YLR039C, strain RIC1, hits give low values) 0.977; (locus YLR058C, strain SHM2 (second series), hits give low values) 0.994; (locus YLR085C, strain ARP6, hits give low values) 0.89; (locus YLR262C, strain YPT6, hits give low values) 0.972; (locus YML094W, strain GIM5, hits give low values) 1.12. The normalized growth reads like this: (locus YMR219W, strain ESC1, hits give low values) 0.998; (locus YMR263W, strain SAP30, hits give low values) 0.905; (locus YMR307W, strain GAS1, hits give low values) 0.702; (locus YNL128W, strain TEP1, hits give low values) 0.983; (locus YNL153C, strain GIM3, hits give low values) 1.03; (locus YNL298W, strain CLA4 (second series), hits give low values) 0.89. The normalized growth was 1 (locus YNL322C, strain KRE1, hits give low values); 0.987 (locus YNR030W, strain Alg12, hits give low values); 0.754 (locus YOL006C, strain TOP1, hits give low values); 0.97 (locus YPL055C, strain LGE1, hits give low values); 0.943 (locus YPL241C, strain CIN2, hits give low values); 0.356 (active) (locus YPR135W, strain CTF4, hits give low values).
